From PubChem BioAssay
Inconclusive results are not listed. Active and inactive are the calls of the source.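 How the source made its calls, unless noted: active means growth inhibition above 25% in both replicates, a cutoff set 3 SD above the mean; inconclusive means above 25% in only one replicate; inactive means the rest.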

What was measured:
[1] = Her2 expression decrease, cell viability multiplex – SKBR3 breast tumor cells, AlphaScreen, ATP viability, primary screen (AID 461;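 active means Her2 level under about 52% in both replicate screens, with viability over 70% of control, limit read from the data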;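 on Her2 level: lower value means less Her2 protein in the cells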;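 on viability: percent of carrier control wells set as 100% viability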); details: SKBR3 Her2 protein level, 18-24 h, measured here: SKBR3 viability, ATP luminescence, at 10 µM
[2] = molecular target: Receptor tyrosine-protein kinase erbB-2 (Homo sapiens) (UniProt P04626); experiment: as above; details: 18-24 h, at 10 µM, stronger effect = lower value
Sequence of Receptor tyrosine-protein kinase erbB-2 (Homo sapiens) (P04626 whole entry, looked up): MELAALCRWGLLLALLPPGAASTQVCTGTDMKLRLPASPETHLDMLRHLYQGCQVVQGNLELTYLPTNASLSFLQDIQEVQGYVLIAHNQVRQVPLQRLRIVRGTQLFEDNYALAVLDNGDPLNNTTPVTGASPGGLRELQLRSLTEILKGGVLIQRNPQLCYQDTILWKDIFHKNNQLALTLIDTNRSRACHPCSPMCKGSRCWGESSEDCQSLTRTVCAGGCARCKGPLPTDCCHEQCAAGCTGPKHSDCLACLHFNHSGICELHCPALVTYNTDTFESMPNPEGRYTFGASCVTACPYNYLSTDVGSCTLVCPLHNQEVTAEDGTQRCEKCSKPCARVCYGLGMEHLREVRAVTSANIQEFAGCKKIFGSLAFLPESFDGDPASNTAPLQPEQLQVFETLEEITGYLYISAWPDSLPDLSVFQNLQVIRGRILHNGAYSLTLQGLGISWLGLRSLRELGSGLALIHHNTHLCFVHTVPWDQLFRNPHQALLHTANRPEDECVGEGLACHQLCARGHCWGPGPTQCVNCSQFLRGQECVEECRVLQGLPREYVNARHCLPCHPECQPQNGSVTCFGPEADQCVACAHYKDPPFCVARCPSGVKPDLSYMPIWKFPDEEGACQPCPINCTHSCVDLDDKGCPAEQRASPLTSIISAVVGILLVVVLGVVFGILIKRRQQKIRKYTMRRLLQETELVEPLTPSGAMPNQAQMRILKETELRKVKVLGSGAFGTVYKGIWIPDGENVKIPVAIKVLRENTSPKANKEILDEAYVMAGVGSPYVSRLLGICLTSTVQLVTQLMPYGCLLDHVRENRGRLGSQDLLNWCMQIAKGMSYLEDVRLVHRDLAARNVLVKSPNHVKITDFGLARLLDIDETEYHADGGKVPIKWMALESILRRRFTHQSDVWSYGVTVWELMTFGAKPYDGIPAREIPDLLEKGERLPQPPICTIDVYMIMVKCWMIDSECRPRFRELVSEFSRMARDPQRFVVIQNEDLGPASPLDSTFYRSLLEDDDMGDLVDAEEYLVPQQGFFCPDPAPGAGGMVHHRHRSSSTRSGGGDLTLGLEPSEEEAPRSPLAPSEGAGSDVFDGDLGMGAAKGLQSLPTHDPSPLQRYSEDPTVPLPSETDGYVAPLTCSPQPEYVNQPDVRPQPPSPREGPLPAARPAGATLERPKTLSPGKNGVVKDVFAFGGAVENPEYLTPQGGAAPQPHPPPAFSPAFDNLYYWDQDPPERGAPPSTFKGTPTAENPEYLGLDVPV

[3] = reduced viability of SK-BR-3 breast cancer cells – cell-based, 24 h, human, pilot screen (AID 572;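 active means viability at or below 10% of carrier control in both of two separate runs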;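 further: compound exposure lasted between 18 and 24 h rather than exactly 24 h; 100% = carrier-treated control wells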); details: SK-BR-3 viability, CellTiter-Glo luminescence, at 10 µM, stronger effect = lower value
[4] = HUVEC growth inhibition – cell-based, human, primary screen (AID 575;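 active means viability at or below 30% in both replicate assays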;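 further: 100% = median of untreated cell wells with 0.1% DMSO on each plate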); details: HUVEC proliferation, CellTiter-Glo luminescence, 72 h; at 10 µM; stronger effect = lower value
[5] = H69AR cell proliferation blockers – human, duplicate replicates, primary screen (AID 580;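 active means viability at or under a set limit in both replicates, limit being median viability minus 3 SD, cut at about 48% in these data, passing the limit was not always enough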;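 further: 100% = mean luminescence of untreated wells and 0% = no signal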); details: H69AR lung tumor cells viability, ATP luminescence, 72 h; at 10 µM; stronger effect = lower value
[6] = MRP1 drug-resistance reversers in H69AR cells – cell-based, doxorubicin co-treatment, pilot screen (AID 601;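 active means viability loss from added drug above about 55%, and viability with drug at most 40%, in both replicates, limit read from the data, passing the limit was not always enough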); details: CellTiter-Glo, 72 h, at 10 µM; for differential viability (reversal): stronger effect = higher value
[7] = yeast transport mutant growth inhibition pilot in 384-well plates, post-Golgi transport modulator project (AID 636; in the data active means inhibition above about 31%); details: absorbance 615 nm, about 18 h, stronger effect = higher value
[8] = growth suppression of yeast trafficking mutant, preliminary HTS, modulators of trafficking downstream of Golgi apparatus project, 1536-format plate, OD 615 nm (AID 637; in the data active means inhibition above about 30%); details: yeast transport mutant growth, absorbance 615 nm, 18 h; stronger effect = higher value
[9] = S. cerevisiae growth inhibition in permissive medium (OD615), pilot counter-assay for S. cerevisiae lifespan shortening project, permissive growth control (AID 705); details: OD615, 24 h, at 10 µM, stronger effect = higher value
[10] = S. cerevisiae growth inhibition in restrictive medium, OD615, pilot screen, restrictive growth control, yeast lifespan reduction project (AID 706;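 active means growth inhibition above a set limit, 3 SD over mean compound inhibition, in both replicates, cut at about 43% in these data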;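 further: modified DeaD lifespan yeast strain shifted to restrictive glucose medium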); details: OD615, 48 h, at 10 µM, stronger effect = higher value
[11] = doxorubicin toxicity protection in MRP-1 cells – H69AR cells, CellTiter-Glo, duplicate, MRP-1 activator project, pilot screen (AID 807;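 active means viability increase at or above a cutoff of the median across tested compounds plus 3 SD, cut at about 8.5% in these data, passing the limit was not always enough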;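 further: compound pretreatment 18-22 h then 72 h combined with doxorubicin; 0% = doxorubicin alone and 100% = vehicle without doxorubicin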); details: H69AR viability with doxorubicin, CellTiter-Glo luminescence; at 10 µM; stronger effect = higher value
[12] = viability of HCT116 without oncogenic beta-catenin – human colon tumor cells, pilot screen (AID 823;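 active means cell viability at or below a set limit in both duplicate runs, the limit being the all-compound median minus 4 SD, cut at about 23% in these data, passing the limit was not always enough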;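 further: 0% = wells killed by 20 µM Hyamine and 100% = untreated DMSO cell wells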); details: HCT116 beta-catenin knockout viability, CellTiter-Glo, 60 h; at 10 µM; stronger effect = lower value
[13] = viability of PTEN-null HCT116 cells – cell-based, HCT116 clonal line, CellTiter-Glo, pilot screen (AID 824;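 active means viability at or below 27.92% in each of two runs, the all-compound median minus 4 SD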;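 further: 0% = 20 µM Hyamine control and 100% = vehicle cell control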); details: HCT116 PTEN-deleted viability, 60 h, at 10 µM, stronger effect = lower value
[14] = RAM pathway blockade in budding yeast – dse1pr::URA3 reporter, 5-FOA selection, pilot screen (AID 869;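 active means inhibition over a set limit, the all-compound mean plus 3 SD, in both replicate runs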;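 further: 0% = DMSO wells with no growth and 100% = 10 µM 1-NA-PP1 with full growth; RAM network block rescues cells from 5-FOA so hits raise OD615 growth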); details: S. cerevisiae dse1pr::URA3 5-FOA growth, OD615, 2 d; at 10 µM; stronger effect = higher value; strain carries analog-sensitive mutant Cbk1 kinase
[15] = RAM signaling pathway blockade in yeast – S. cerevisiae, Pdr1DBD-CYC8 efflux-inhibited sensitized strain, primary screen (AID 1298;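 active means RAM network inhibition above 8.4% in each of two replicates, 3 SD over the compound average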;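 further: 0% = DMSO untreated cells without growth and 100% = 10 µM 1-NA-PP1 full growth; higher means more yeast growth rescued from 5-FOA killing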); details: S. cerevisiae cbk1-as DSE1-URA3 strain, 5-FOA growth OD615, 2 d; at 50 µM; stronger effect = higher value
[16] = H69AR cells + 2 uM doxorubicin, measured here: viability with 2 uM doxorubicin, stronger effect = lower value
[17] = H69AR cells, compound alone cytotoxicity

CC(C)(NC(=O)N1CCCC1)c1cccc(C(C)(C)NC(=O)N2CCCC2)c1
98%: viability [1]
90.3%: viability [6, 16]
inactive: Her2 level [2] 81.5% | viability [3] 98% | viability [4] 97.7% | viability [5] 95.5% | differential viability (reversal) ([6]; H69AR cells + 2 uM doxorubicin) 5.27% | inhibition [7] -4.42% | inhibition [8] -4% | growth inhibition [9] 0.795% | growth inhibition [10] 3.39% | viability increase [11] -0.99% | viability [12] 100% | viability [13] 97.4% | inhibition [14] 0.535% | RAM network inhibition [15] 0.88%
95.5%: viability [6, 17]

CCOC(=O)C1=C(C)NC(=O)NC1c1ccc(Br)s1 (stereo not given)
83.5%: viability [6, 16]
119%: viability [1]
inactive: Her2 level [2] 102% | viability [3] 119% | viability [4] 103% | viability [5] 108% | differential viability (reversal) ([6]; H69AR cells + 2 uM doxorubicin) 24.9% | inhibition [7] -6.53% | inhibition [8] 4.03% | growth inhibition [9] -10.5% | growth inhibition [10] -15.3% | viability increase [11] -0.63% | viability [12] 92.8% | viability [13] 89.7% | inhibition [14] 0.86% | RAM network inhibition [15] 3.71%
108%: viability [6, 17]

O=C(NCCN1C(=O)C2C3C=CC(C3)C2C1=O)N1CCOCC1 (stereo not given)
inactive: Her2 level [2] 106% | viability [3] 89.5% | viability [4] 90.2% | viability [5] 93.7% | differential viability (reversal) ([6]; H69AR cells + 2 uM doxorubicin) 4.75% | inhibition [7] 0.67% | inhibition [8] -2.5% | growth inhibition [9] -8.54% | growth inhibition [10] 8.98% | viability increase [11] -1.43% | viability [12] 105% | viability [13] 94.9% | inhibition [14] 1.08% | RAM network inhibition [15] 0.73%
89.5%: viability [1]
93.7%: viability [6, 17]
88.9%: viability [6, 16]

CCOc1ccccc1C(=O)Nc1nnc(CC)s1
97%: viability [6, 17]
inactive: Her2 level [2] 84% | viability [3] 94.5% | viability [4] 114% | viability [5] 97% | differential viability (reversal) ([6]; H69AR cells + 2 uM doxorubicin) 8.28% | inhibition [7] -1.73% | inhibition [8] 3% | growth inhibition [9] -0.29% | growth inhibition [10] 12.6% | viability increase [11] -2.43% | viability [12] 96.3% | viability [13] 98.3% | inhibition [14] 0.31% | RAM network inhibition [15] 1.61%
94.5%: viability [1]
88.7%: viability [6, 16]

CCOc1ccc(Cn2nnc(C(=O)NCc3ccc(OC)cc3)c2N)cc1
inactive: Her2 level [2] 102% | viability [3] 95% | viability [4] 74.3% | viability [5] 89.5% | differential viability (reversal) ([6]; H69AR cells + 2 uM doxorubicin) -2.11% | inhibition [7] -4.67% | inhibition [8] -4.33% | growth inhibition [9] -3.91% | growth inhibition [10] -6.16% | viability increase [11] -0.43% | viability [12] 95.8% | viability [13] 94.8% | inhibition [14] 2.19% | RAM network inhibition [15] 4.7%
95%: viability [1]
89.5%: viability [6, 17]
91.6%: viability [6, 16]

COCCCN(C)C1CCN(C(=O)Nc2ccc(F)cc2)CC1
inactive: Her2 level [2] 124% | viability [3] 106% | viability [4] 109% | viability [5] 89% | differential viability (reversal) ([6]; H69AR cells + 2 uM doxorubicin) -5.42% | inhibition [7] -3.47% | inhibition [8] -1.5% | growth inhibition [9] -6.78% | growth inhibition [10] 3.39% | viability increase [11] 0.68% | viability [12] 103% | viability [13] 105% | inhibition [14] 0.185% | RAM network inhibition [15] 8.93%
89%: viability [6, 17]
106%: viability [1]
94.4%: viability [6, 16]

O=C(NCCSc1c[nH]c2ccccc12)c1ccc(Br)o1
54.6%: viability [6, 17]
75.8%: viability [6, 16]
104%: viability [1]
inactive: Her2 level [2] 94.5% | viability [3] 104% | viability [4] 47.8% | viability [5] 54.6% | differential viability (reversal) ([6]; H69AR cells + 2 uM doxorubicin) -21.1% | inhibition [7] -2.93% | inhibition [8] 1.17% | growth inhibition [9] -10.7% | growth inhibition [10] -12.6% | viability increase [11] -3.97% | viability [12] 106% | viability [13] 93.6% | inhibition [14] 1.83% | RAM network inhibition [15] 3.28%

Oc1ccc(-c2n[nH]c(=S)n2Cc2ccccc2)cc1
105%: viability [6, 17]
inactive: Her2 level [2] 120% | viability [3] 90.5% | viability [4] 112% | viability [5] 105% | differential viability (reversal) ([6]; H69AR cells + 2 uM doxorubicin) 2.54% | inhibition [7] 5.45% | inhibition [8] -2.83% | growth inhibition [9] 5.8% | growth inhibition [10] -5.84% | viability increase [11] -1.84% | viability [12] 101% | viability [13] 91.2% | inhibition [14] 0.655% | RAM network inhibition [15] -0.9%
102%: viability [6, 16]
90.5%: viability [1]

Cc1ccc(N=Cc2ccc[nH]2)c(O)c1
81.9%: viability [6, 17]
96.4%: viability [6, 16]
inactive: Her2 level [2] 88.5% | viability [3] 96% | viability [4] 76.8% | viability [5] 81.9% | differential viability (reversal) ([6]; H69AR cells + 2 uM doxorubicin) -14.5% | inhibition [7] -2.56% | inhibition [8] 0.5% | growth inhibition [9] -20.2% | growth inhibition [10] -5.83% | viability increase [11] -4.28% | viability [12] 71.8% | viability [13] 88.4% | inhibition [14] 1.36% | RAM network inhibition [15] 0.26%
96%: viability [1]

COC(=O)C1=C(C)Nc2ncnn2C1c1ccc(C)o1 (stereo not given)
91.7%: viability [6, 17]
84.2%: viability [6, 16]
inactive: Her2 level [2] 119% | viability [3] 103% | viability [4] 94.5% | viability [5] 91.7% | differential viability (reversal) ([6]; H69AR cells + 2 uM doxorubicin) 7.49% | inhibition [7] 0.27% | inhibition [8] 4.67% | growth inhibition [9] -16.6% | growth inhibition [10] -18.4% | viability increase [11] -1.12% | viability [12] 107% | viability [13] 101% | inhibition [14] 2.39% | RAM network inhibition [15] -1%
103%: viability [1]
